Inconclusive results are not listed. Active and inactive are the calls of the source. Calls follow the shape of the dose curve; as a rule, active = well fitted inhibition curve with a large enough effect; inconclusive = small, poorly fitted or top-dose-only effect, or effect the other way; inactive = flat fitted curve, though single readings scatter.
The molecules below were run against ATP-dependent 6-phosphofructokinase (Trypanosoma brucei brucei) (UniProt O15648) (assay: qHTS Assay to Find Inhibitors of T. brucei phosphofructokinase: hit validation (AID 492961;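 as to activity change, negative = inhibition: luminescence reports ADP formed as PFK phosphorylates fructose-6-phosphate with ATP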)). Conditions: T. brucei PFK, ADP-Glo luminescence; series mostly up to 51.4 µM; activity change, negative = inhibition: at the top concentration.
Chain of ATP-dependent 6-phosphofructokinase (Trypanosoma brucei brucei) (O15648 whole entry, looked up): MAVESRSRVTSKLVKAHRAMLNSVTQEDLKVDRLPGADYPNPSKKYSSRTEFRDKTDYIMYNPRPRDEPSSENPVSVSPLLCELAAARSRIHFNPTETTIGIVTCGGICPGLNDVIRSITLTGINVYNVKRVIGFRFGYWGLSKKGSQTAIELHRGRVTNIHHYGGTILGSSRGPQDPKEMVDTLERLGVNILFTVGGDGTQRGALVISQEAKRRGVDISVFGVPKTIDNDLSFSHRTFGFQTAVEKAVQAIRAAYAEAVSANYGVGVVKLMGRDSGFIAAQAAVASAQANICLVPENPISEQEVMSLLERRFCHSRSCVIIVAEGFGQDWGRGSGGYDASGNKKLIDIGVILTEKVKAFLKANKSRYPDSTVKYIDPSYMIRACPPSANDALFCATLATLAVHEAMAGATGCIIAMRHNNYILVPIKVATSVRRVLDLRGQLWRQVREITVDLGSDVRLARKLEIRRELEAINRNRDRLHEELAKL
Method in brief: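 Percent activity derived from corrected luminescence, normalized between 0x and 1x enzyme controls, then fitted to concentration-response curves. Conditions: 1.25 nM PFK, 0.1 mM ATP, 0.5 mM F6P, 45 min RT.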
With `O=S(=O)(O)c1cc(O)c2c(N=Nc3ccc(Nc4ccccc4)c4c(S(=O)(=O)O)cccc34)cc(S(=O)(=O)O)cc2c1` the “activity change, negative = inhibition” value was -24.3% (inactive).
For `C#CCOc1ccc2c(C)cc(=O)oc2c1`, the “activity change, negative = inhibition” value was 8.19% (inactive).
`O=C(COc1ccc(Cl)cc1)OCCNC12CC3CC(CC(C3)C1)C2` was tested, and the “activity change, negative = inhibition” value was 1.65% (inactive).
`Cc1c(C)c2c(c(C)c1O)CC[C@@](C)(CCC[C@H](C)CCC[C@H](C)CCCC(C)C)O2` was tested, and the “activity change, negative = inhibition” value was -0.163% (inactive).
In the case of `CCCCCCCCCCCC[n+]1ccc2ccccc2c1`, the “activity change, negative = inhibition” value was 4.19% (inactive).
In the case of `Cc1ccccc1`, the “activity change, negative = inhibition” value was 1.94% (inactive).
For `C=C1C(=CC=C2CCC[C@@]3(C)[C@@H]2CC[C@H]3[C@H](C)CCCC(C)C)C[C@@H](O)C[C@@H]1O`, the “activity change, negative = inhibition” value was 0% (inactive).
With `CCCCC(=O)O[C@]1(C(=O)CO)[C@H](C)C[C@H]2[C@@H]3CCC4=CC(=O)C=C[C@]4(C)[C@@]3(F)[C@@H](O)C[C@@]21C` the “activity change, negative = inhibition” value was -8.39% (inactive).
`O=C(Nc1ccc(Br)cc1)c1cc(Br)c(Br)s1` was tested, and the “activity change, negative = inhibition” value was -5.31% (inactive).
With `CCOC(C)=O` the “activity change, negative = inhibition” value was 2.11% (inactive).
For `CCOC(=O)C1=C(C)NC(C)=C(C(=O)OCC)C1c1ccccc1C=CC(=O)OC(C)(C)C`, the “activity change, negative = inhibition” value was 2.13% (inactive).
In the case of `O=C(O)CN(CCN(CC(=O)O)CC(=O)O)CC(=O)O`, the “activity change, negative = inhibition” value was 0.159% (inactive).
In the case of `CC(O)CO` (centres undefined), the “activity change, negative = inhibition” value was 0.269% (inactive).
`O=CCCCC=O` was tested, and the “activity change, negative = inhibition” value was -5.49% (inactive).
`CCN(CC)Cc1cc(Nc2ccnc3cc(Cl)ccc23)ccc1O` was tested, and the “activity change, negative = inhibition” value was -15.7% [at 24.3 µM] (inactive).
With `CC(C(=O)O)c1ccc(N2Cc3ccccc3C2=O)cc1` (centres undefined) the “activity change, negative = inhibition” value was -9.48% (inactive).
For `O=S(=O)(O)O`, the “activity change, negative = inhibition” value was 4.38% (inactive).
In the case of `CC1=C(/C=C/C(C)=C/C=C/C(C)=C/C=C/C=C(C)/C=C/C=C(C)/C=C/C2=C(C)CCCC2(C)C)C(C)(C)CCC1`, the “activity change, negative = inhibition” value was 4.43% (inactive).
`CC1(C)S[C@@H]2[C@H](NC(=O)[C@@H](NC(=O)N3CCNC3=O)c3ccccc3)C(=O)N2[C@H]1C(=O)O` was tested, and the “activity change, negative = inhibition” value was 0.158% [at 24.3 µM] (inactive).
`CCCCCCCC/C=C\CCCCCCCC(=O)O` was tested, and the “activity change, negative = inhibition” value was -0.106% (inactive).
With `CO[C@H](C(=O)[C@@H](O)[C@@H](C)O)C1Cc2cc3cc(O[C@H]4C[C@@H](O[C@H]5C[C@@H](O)[C@H](O)[C@@H](C)O5)[C@@H](O)[C@@H](C)O4)c(C)c(O)c3c(O)c2C(=O)[C@H]1O[C@H]1C[C@@H](O[C@H]2C[C@@H](O[C@H]3C[C@](C)(O)[C@H](O)[C@@H](C)O3)[C@H](O)[C@@H](C)O2)[C@H](O)[C@@H](C)O1` (some centres undefined) the “activity change, negative = inhibition” value was -13.1% (inactive).
In the case of `Cc1cc(C(=O)NNCc2ccccc2)no1`, the “activity change, negative = inhibition” value was 3.76% [at 24.3 µM] (inactive).
`Cc1cn([C@H]2C[C@H](O)[C@@H](CO)O2)c(=O)[nH]c1=O` was tested, and the “activity change, negative = inhibition” value was -1.83% (inactive).
In the case of `CC1=CCC(C(C)(C)O)CC1` (centres undefined), the “activity change, negative = inhibition” value was 5.89% (inactive).
`CCCCC/C=C\C/C=C\CCCCCCCC(=O)O` was tested, and the “activity change, negative = inhibition” value was 2.73% (inactive).
With `C=CCSSSCC=C` the “activity change, negative = inhibition” value was 9.54% (inactive).
In the case of `CC[C@@]1(O)C(=O)OCc2c1cc1n(c2=O)Cc2cc3c([N+](=O)[O-])cccc3nc2-1`, the “activity change, negative = inhibition” value was 12.8% (inactive).
With `COCC(=O)Nc1cc(Sc2ccccc2)ccc1N=C(NC(=O)OC)NC(=O)OC` the “activity change, negative = inhibition” value was 4.04% (inactive).
With `Cc1ccccc1OCC(O)CNCCOc1ccc(C(N)=O)cc1` (centres undefined) the “activity change, negative = inhibition” value was -9.31% (inactive).
`CC(C)(C)NC(=O)[C@@H]1C[C@@H]2CCCC[C@@H]2CN1C[C@@H](O)[C@H](Cc1ccccc1)NC(=O)[C@H](CC(N)=O)NC(=O)c1ccc2ccccc2n1` was tested, and the “activity change, negative = inhibition” value was 5.6% (inactive).
`CC(NNC(=O)c1ccccc1)c1ccccc1` (centres undefined) was tested, and the “activity change, negative = inhibition” value was 8.59% (inactive).
For `CCCCCCCCCCCCCCCC(=O)OCC(COC(=O)CCCCCCCCCCCCCCC)OC(=O)CCCCCCCCCCCCCCC`, the “activity change, negative = inhibition” value was -2.08% (inactive).
With `CN1C(=O)CN2CCc3ccccc3C2c2cc(Cl)ccc21` (centres undefined) the “activity change, negative = inhibition” value was 0.446% (inactive).
`Clc1cc(Cl)c(OCC#CI)cc1Cl` was tested, and the Potency was 12.6 µM (active).

From PubChem BioAssay (NCATS)
% is scaled to controls: 0 for no effect and ±100 for the full control effect; potency is read from the fitted curve at half-maximal effect.
